This is a sample that favours compounds with a hit; in the whole collection about 3.3% have one here.
Epigenetic mod – derepresses silenced GFP locus in mouse C127i cells | mouse C127i GFP locus derepression, cytometry, 30 h | Potency, µM (highest dose often 46.1 µM), for the others: at the highest dose GFP derepression (activation) | hit rate 0.09% among 68,000; further: % of control where 0% means no effect
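Locus derepression in mouse mammary C127i cells whose integrated CMV-GFP reporter is normally silent; GFP expression after 30 h compound treatment was quantified by counting fluorescent cells.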
FLuc inh – inhibitors of firefly luciferase | purified firefly luciferase, luminescence, 8 min | Potency, µM (series often up to 57.1 µM), inactives show at the top dose activity change, negative = inhibition, usual class: inhibitors | P08659 | AID 411 | hit rate 2.2% among 72,000; further: potency means the concentration at half of the fitted maximal effect; on the % scale 0 is the no-effect control and ±100 the full control effect; nearly all actives have a fitted effect of over 40% in size
Target sequence (P08659 whole entry, looked up): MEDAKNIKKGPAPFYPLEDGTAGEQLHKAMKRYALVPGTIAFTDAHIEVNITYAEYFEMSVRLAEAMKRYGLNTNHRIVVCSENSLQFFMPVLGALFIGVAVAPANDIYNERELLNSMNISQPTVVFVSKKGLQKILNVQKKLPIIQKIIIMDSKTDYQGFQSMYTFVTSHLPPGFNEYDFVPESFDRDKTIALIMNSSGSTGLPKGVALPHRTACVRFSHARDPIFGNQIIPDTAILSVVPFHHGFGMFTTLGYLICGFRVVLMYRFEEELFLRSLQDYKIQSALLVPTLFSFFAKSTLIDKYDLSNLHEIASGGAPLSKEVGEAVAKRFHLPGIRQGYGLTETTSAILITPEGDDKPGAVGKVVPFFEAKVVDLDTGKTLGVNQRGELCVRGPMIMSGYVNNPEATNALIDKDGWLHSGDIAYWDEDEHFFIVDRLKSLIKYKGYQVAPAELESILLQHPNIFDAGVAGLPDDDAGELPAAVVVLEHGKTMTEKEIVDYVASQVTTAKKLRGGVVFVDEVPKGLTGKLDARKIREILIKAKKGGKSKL
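Substrate buffer containing 10 uM ATP (pH 7.2 imidazole, Mg2+, KCl, detergent, BSA) is dispensed, compound pinned in, then luciferase/luciferin detector mix added. After 8 min at ambient temperature, light output is measured.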
HBB splicing – hemoglobin beta splicing modulation. Potency, µM (top dose mostly 46.1 µM), for the others: top-dose activation, hits mostly activators. AID 925. hit rate 0.06% among 65,000. HBB splicing reporter cell assay, activation; EGFP reporter with mutant IVS2-654 intron; response scale: normalised to 500 nM splice-correcting PNA; further: potency means the concentration at half of the fitted maximal effect; 0% is about no effect
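HeLa cells stably expressing EGFP interrupted by mutant beta-globin intron 2 (IVS2-654), 500/well in 2% FCS. Treated with compound for 2 days at 37C. Splicing correction scored as total well GFP intensity (488 nm excitation, 500-520 nm emission); 500 nM antisense PNA served as control.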
GBA mod – alters purified human glucocerebrosidase activity; AID 360; Potency, µM; P04062; hit rate 1.1% among 48,000; purified enzyme, resorufin glucoside fluorescence (screen aimed at inhibitors), 20 min; in the data active means potency below about 15 µM; inconclusive means mostly about 16 µM to 33 µM;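 further: potency means the concentration at half of the fitted maximal effect; the screen sought inhibitors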
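Normal human glucocerebrosidase (0.2 nM final) was assayed with resorufin β-D-glucopyranoside (30 uM final) in 50mM citric acid/KH2PO4, 10mM sodium taurocholate, 0.01% tween-20, pH 5.9. Compounds were titrated; fluorescence (Ex 548, Em 600) read after 20 min at RT.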
Ub-GFP proteasome – proteasome inhibitors stabilizing ubiquitin-GFP reporter; Ubiquitin-GFP reporter cells, proteasome inhibition, GFP fluorescence; response scale: untreated = 0%, 10 µM MG-132 = 100%; Potency, µM (top dose mostly 45.9 µM), for the others: at the top dose activation (GFP accumulation), most hits filed as activators; 67,000 tested, under 10 active; AID 526; active means well fitted activation curve with a large enough effect, not every such curve was filed as active; inconclusive means small, poorly fitted or top-dose-only effect, or another doubt; inactive means no such curve, though single readings can be large or run the other way; further: potency means the concentration at half of the fitted maximal effect
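U2OS cells stably expressing ubiquitin(G76V)-GFP, seeded overnight in 0.5% FBS medium, were exposed to compounds (qHTS, 46 uM to 2.9 nM) for 4 hr at 37 °C. GFP-positive cells were counted by laser cytometry (488 ex/515 em), normalized between basal and 10 uM MG-132.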
Bst PK mod – pyruvate kinase (B. stearothermophilus) modulation; purified pyruvate kinase, luminescence ATP production; ribose 5-phosphate activator present at AC10; Potency, µM; hit rate 1.2% among 51,000; in the data active means potency below about 11 µM; inconclusive means mostly about 12 µM to 25 µM;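 the screen sought inhibitors and activators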;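 further: potency means the concentration at half of the fitted maximal effect; scaled between full activation by ribose 5 phosphate and full inhibition by luteolin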
Numbers without * were called inactive; i = inactive; ? = inconclusive; nt = not tested or not shown; ! = a repeat was not active; [ ] = another dose, or the depositor's remark. Unless noted, the call rests on the fitted dose curve; in most records, active means well fitted curve in the direction sought with a large enough effect; inconclusive means small, poorly fitted or top-dose-only effect, or another doubt; inactive means no such curve, though single readings can be large; an effect the other way counts as inactive or inconclusive.

SMILES	Epigenetic mod	FLuc inh	HBB splicing	GBA mod	Ub-GFP proteasome	Bst PK mod
COc1ccc2oc(=N)c(C(=O)Nc3ccccc3)cc2c1	1%	32µM*	0%	>77	-2%	8.2*
COc1ccc(-c2nn3c(-c4cccc(C)c4)nnc3s2)cc1OC	2%	0%	2%[57.5 µM]	>77	-1%	>57
COc1ccc(C2C3=C(N=C4SCC(=O)N42)c2ccccc2CC3)cc1 (stereo not given)	1%	25µM*	2%	i	4%	nt
COC(=O)c1sc2nc3c(cc2c1N)COC(C)(C)C3	2%	13µM*	-1%[9.22 µM]	nt	-4%	nt
Cc1cccc(C)c1OC[C@@H](N)C(C)C	1%	0%	-1%	nt	0%	nt
Nc1nc(SCCc2ccccc2)c2[nH]cnc2n1	0%[9.22 µM]	1%[11.4 µM]	1%[9.22 µM]	nt	0%[9.17 µM]	nt
Clc1ccc2oc(-c3ccccn3)nc2c1	2%	16µM*	nt	>77	-4%	?
COc1ccc(C(=O)c2oc3ccc(OC)cc3c2N)cc1	0%	10µM*	0%	nt	6%	nt
CC(=O)OC[C@@H]1O[C@@H](O/N=C2/C[C@@H](O)[C@@H](O)[C@@H]3[C@@H]4C(=O)N(C[C@@H]5CCCO5)C(=O)[C@H]4CC[C@@H]23)[C@H](OC(C)=O)[C@H](OC(C)=O)[C@@H]1OC(C)=O	nt	1%[11.4 µM]	1%[9.22 µM]	nt	nt	nt
Cc1cnc(C(=O)Nc2ccc3c(c2)CCC3)cn1	-1%	16µM*	0%[57.5 µM]	>77	-5%	i
CCc1ccc(NC(=O)c2noc3c2CCCCC3)cc1	-1%	-22%	1%	>77	-2%	>57
COc1ccc(C(=O)N2CCC[C@@]3(CCN(Cc4ccccc4OC)C3)C2)cc1	0%[9.22 µM]	1%[11.4 µM]	0%	nt	-11%	nt
O=C(Nc1ccc2c(c1)nc1n2CCOC1)c1ccco1	-2%	16µM*	5%[0.369 µM]	?	nt	?
Cc1cc(=O)n2[nH]c(-c3ccccc3Cl)cc2n1	-5%	16µM*	1%[0.369 µM]	>77	nt	nt
NC1=NC2(CCN(Cc3ccccc3)CC2)n2c(nc3ccccc32)N1	-2%	-2%	0%[57.5 µM]	3.7*	3%	6.9*
O=C(Cn1c(=O)oc2ccccc21)Nc1ccc(S(=O)(=O)N2CCCCC2)cc1	14%	1%	0%	>77	-3%	>57
Cc1noc(C)c1-c1cncnc1N1CCN(C)CC1	0%[9.22 µM]	1%[2.29 µM]	0%	nt	7%	nt
CCCC/C=C/C(NC(=O)Oc1cccc(C(F)(F)F)c1)c1ccccc1 (stereo not given)	nt	nt	2%	nt	nt	nt
Oc1[nH]c2ccccc2c1C=Nc1ccc2c(c1)OCCO2	0%	4µM*	10%	?	-12%	3.2*
CCCC(=O)NCCc1c2n(c3ccc(OC)cc13)CCCc1ccccc1-2	-2%	0%	0%	nt	0%	nt
N#Cc1c(C(F)(F)F)cc(-c2ccccc2)nc1SCc1nc(N)nc(N2CCOCC2)n1	10µM*	0%	10µM*	>77	6%	>57
Cc1ccc2nc3c(cc2c1)c(NC(=O)c1cccnc1)nn3C	3%	13µM*	-1%	i	5%	i
C[C@@H](/C=C\c1cccc(Oc2ccc(F)cc2)c1)N(O)C(N)=O	-1%	-2%	0%	nt	0%	nt
N#Cc1nc(COc2ccc(Br)cc2)oc1NCCCn1ccnc1	0%	4%	2%	14*	0%	>57
O=C(Nc1ccncc1)c1ccc2c(c1)OCCO2	5%	?	-1%	nt	12%	nt
SMILES	Epigenetic mod	FLuc inh	HBB splicing	GBA mod	Ub-GFP proteasome	Bst PK mod
O=C(Cc1c(C(=O)O)[nH]c2ccccc12)Nc1ccc2c(c1)OCO2	3%	-6%	4%	>77	0%	>57
Oc1ccccc1Nc1nc(NCC2CCCO2)c2ccccc2n1 (stereo not given)	-1%	-5%	nt	0.43*	-2%	nt
Cc1ccc(N2C(=O)c3n[nH]c(C)c3C2c2ccco2)cc1 (stereo not given)	0%	16µM*	1%[1.84 µM]	>77	-6%	nt
c1ccc(-c2nnc(-c3ccccn3)nn2)nc1	2%	?	-1%[57.5 µM]	>77	-1%	7.1*
COC(=O)CC(=O)CSc1nc2c(cc1C#N)CCCCC2	0%	13µM*	0%	>77	9%	i
CCOc1ccc(CSC2=NCCN2)cc1Cl	8%	0%	nt	8.4*	5%	>57
O=C(Nc1ccc(C(=O)N2CCOCC2)cc1)c1cccs1	1%	-2%	nt	>77	1%	>57
COc1ccc(/C=C/N(CCc2ccc(OC)c(OC)c2)C(=O)c2ccccn2)cc1	nt	nt	0%[9.22 µM]	nt	nt	nt
Cc1nn(-c2ccccn2)c2nc(-c3cccs3)cc(C(=O)N3CCOCC3)c12	-3%	-43%	-1%	>77	-1%	7.1*
CCOC(=O)c1sc(NC(=O)c2ccc3ncsc3c2)nc1C	nt	-15%	1%	nt	5%	nt
c1cncc(Nc2nc(-c3cccnc3)cs2)c1	0%	-3%	3%	?	-9%	nt
COc1ccc2cnn(CCOc3ccccc3)c(=O)c2c1OC	-2%	16µM*	1%[57.5 µM]	>77	1%	nt
Cc1ccccc1C(=O)Nc1ccccc1	3%	-19%	-2%	nt	7%	nt
CC(=O)CC1OC(=O)C(Br)=C1NCc1ccccc1 (stereo not given)	13µM*	2%	6%	>77	-3%	>57
CCOC(=O)c1ccc(NC(=O)N2CCN(c3ccccn3)CC2)cc1	-3%	-2%	-1%	>77	-4%	>57
C[C@@]1(O)C(O)[C@@H](CO)O[C@H]1n1cnc2c(NC3CCCC3)nc(Cl)nc21 (stereo not given in full)	nt	nt	1%	nt	nt	nt
